High-throughput results as filed in PubChem BioAssay.
Rows were chosen to be rich in hits. Some 28% of all compounds tested hit in one or more screens of this group.
CYP2C19 activ: increases human CYP2C19 enzyme activity; 96,000 tested, under 10 active; activation factor at 5 µM; AID 1025; P33261; recombinant CYP2C19, luciferin-H EGE luminescence; stronger effect = higher value; 0 = fully inhibited enzyme, 1 = untreated enzyme;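 active = activation factor of at least 2 at 5 µM in the primary screen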
Target sequence (P33261 whole entry, looked up): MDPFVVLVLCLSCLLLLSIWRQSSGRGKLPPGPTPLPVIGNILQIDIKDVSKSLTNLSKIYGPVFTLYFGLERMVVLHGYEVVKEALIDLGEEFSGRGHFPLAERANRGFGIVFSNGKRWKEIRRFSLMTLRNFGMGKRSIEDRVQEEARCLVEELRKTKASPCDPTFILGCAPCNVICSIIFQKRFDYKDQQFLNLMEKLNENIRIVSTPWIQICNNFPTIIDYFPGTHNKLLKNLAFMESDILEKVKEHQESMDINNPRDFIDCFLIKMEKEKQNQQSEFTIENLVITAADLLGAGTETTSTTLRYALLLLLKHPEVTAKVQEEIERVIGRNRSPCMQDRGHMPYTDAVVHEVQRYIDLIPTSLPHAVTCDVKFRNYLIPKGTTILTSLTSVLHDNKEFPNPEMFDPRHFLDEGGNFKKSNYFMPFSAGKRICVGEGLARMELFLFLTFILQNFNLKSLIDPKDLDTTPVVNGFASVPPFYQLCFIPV
CYP2C9 act: CYP2C9 (human) activation | recombinant CYP2C9, luciferin-H conversion, luminescence; stronger effect = higher value; factor 1 = untreated enzyme, 0 = blocked | activation factor at 5 µM | AID 1024 | 1.4% of 96,000 active | P11712;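 active = activation factor of 2 or more for CYP2C9 at a 5 µM dose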
CYP2C9 inhib: human CYP2C9 inhibition; P11712; CYP2C9 Supersomes, luciferin-H conversion, luminescence; inhibition, % at 5 µM; 20% of 96,000 active; AID 777;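 active = blocking of liver enzyme CYP2C9 beyond about 50% at 5 µM, limit read from the data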
CYP2C19 inhib: inhibitors of human CYP2C19. CYP2C19 Supersomes, luciferin-H EGE luminescence, 30 min. inhibition, % at 5 µM. 21% of 96,000 active;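 active = CYP2C19 inhibition above a set limit at 5 µM in the primary screen, cut at about 50% in these data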
CD11b adhes inh: blocks human CD11b/CD18 adhesion to fibrinogen; AID 1497; P05107+P11215; 0.54% of 93,000 active; K562 CD11b/CD18 adhesion to fibrinogen, ATPlite luminescence; Mn2+ added to activate the integrin; inhibition, % at 10 µM;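 active = primary inhibition of 50% or more at 10 µM, then 40% or more on retest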
Mac1 fbg enh: CD11b/CD18-fibrinogen binding enhancement | K562 CD11b/CD18 adhesion to fibrinogen, ATPlite luminescence | 0.07% of 93,000 active | AID 1499 | activation, % at 10 µM | P05107+P11215;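 active = 10 µM primary screen giving 50% or more activity, confirmed by 40% or more on retest at that dose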
Large screens that a line does not name were inactive.

COc1ccc(-c2csc(-n3ncc(-c4cccs4)c3N)n2)cc1	none
c1nnc(NC2=NCCCCC2)s1	none
O=C(Nc1ccc(Br)cc1F)C1CCN(c2nnc(-n3cccc3)s2)CC1	none
Cc1cccc2cc(COC(=O)C3CCCCC3)c(=O)[nH]c12	none
NC(=O)COC(=O)C(Cc1ccccc1)NS(=O)(=O)c1ccccc1F (configuration not stated)	CYP2C19 inhib 58.4
O=C(Oc1ccccc1)c1cccc(N2C(=O)CCC2=O)c1	CYP2C9 inhib 50.7, CYP2C19 inhib 65.7
COc1ccc(CCN2C(=O)c3[nH]nc(-c4ccccc4O)c3C2c2cccc(O)c2)cc1OC (configuration not stated)	CYP2C9 inhib 98.1, CYP2C19 inhib 92.8
Cn1c(N2CCC(C(N)=O)CC2)nc2c1c(=O)n(Cc1cccc(Br)c1)c(=O)n2C	none
CCOC(=O)c1c(C)[nH]c(C(=O)CSc2nnnn2-c2ccccc2)c1C	none
COC(=O)c1ccc2c(c1)C(C)(C)C(/C=C/c1ccccc1O)=[N+]2C	CYP2C9 inhib 58.6 (no result: CD11b adhes inh, Mac1 fbg enh)
CCN(CC)C(=O)CSc1nc2ncc(Cl)cc2[nH]1	CYP2C19 inhib 52
O=C(Nc1ccccc1)NC1(C(=O)N2CCN(c3ncccn3)CC2)CCCCC1	none
CCOC(=O)C1=C(C)NC2=C(C(=O)CCC2)C1c1cccs1 (configuration not stated)	CYP2C9 inhib 64, CYP2C19 inhib 74
COn1c(=O)c(-c2ccc(Cl)cc2)[n+]([O-])c2ccccc21	none
COc1ccc(C2CC(=O)C3=C(C2)NC(C)=C(C#N)C3c2ccc(N(C)C)cc2)cc1 (configuration not stated)	CYP2C9 inhib 87.4, CYP2C19 inhib 64.3
CCc1c(C)sc(NC(=O)c2cc(-c3ccc(O)cc3)on2)c1C#N	CYP2C9 act 2.1
Cc1ccc(N=Cc2nc(-c3ccco3)oc2O)cc1	CYP2C9 inhib 56.3
O=C(O)C1CC=CCC1C(=O)Nc1cccc(Cl)c1 (configuration not stated)	none
O=C(CSc1nnc(-c2ccco2)n1Cc1ccco1)NCc1ccccc1	CYP2C9 inhib 84.9, CYP2C19 inhib 65.6
CCc1ccccc1N(CC(=O)N/N=C/c1ccc(OC(=O)OC)c(OC)c1)S(C)(=O)=O	CYP2C9 inhib 50
Cc1ccc2nc(SCC(=O)N3CCOCC3)[nH]c2c1	CYP2C19 inhib 68.3
CCOCCCn1c(-c2ccc(Cl)cc2)n[nH]c1=S	CYP2C9 inhib 51, CYP2C19 inhib 84
Cc1ccc(N(CC(=O)Nc2ccc(S(=O)(=O)N3CCOCC3)cc2)S(C)(=O)=O)cc1C	CYP2C9 inhib 98.0, CYP2C19 inhib 77.0
CC(=O)c1cccc(NC(=O)CN(C2CCCCC2)S(C)(=O)=O)c1	none
CCCCNC(=S)NNC(=O)c1csc2ccccc12	CYP2C19 inhib 62.2
COc1ccccc1Cn1nnc2c(=O)[nH]c(C3CCN(C(=O)c4ccc(C)cc4)CC3)nc21	CYP2C9 inhib 66 (no result: CD11b adhes inh, Mac1 fbg enh)
CC(C)CCNC(=O)c1sc2ccc(S(=O)(=O)N3CCCCC3)cc2c1N	none (no result: CYP2C19 activ, CYP2C9 act, CYP2C9 inhib, CYP2C19 inhib)
CCOC(=O)C1CCCN(C(=S)Nc2cc(C)cc(C)c2)C1 (configuration not stated)	CYP2C19 inhib 70
Cc1ccc(NC(=O)CNc2cccc(C)c2C)c(C)c1	CYP2C9 inhib 51.6, CYP2C19 inhib 63.7
O=C(/C=C/c1ccccc1)C1C(=O)c2ccccc2C1=O	CD11b adhes inh 86.8 (no result: CYP2C19 activ, CYP2C9 act, CYP2C9 inhib, CYP2C19 inhib)
CN(Cc1ccccc1)C(=O)CC(c1ccccc1)c1cc(Cl)ccc1O (configuration not stated)	CYP2C9 inhib 75.9 (no result: CD11b adhes inh, Mac1 fbg enh)
CCOc1ccc(NC(=O)CCn2cccc2)cc1	none
COc1cccc(C2=NN(C(=O)c3ccccc3)C(O)(C(F)(F)F)C2)c1 (configuration not stated)	CYP2C9 inhib 92, CYP2C19 inhib 89
O=C(NCc1cc(C(F)(F)F)cc(C(F)(F)F)c1)C1CC(c2c(Cl)cccc2Cl)=NO1 (configuration not stated)	CYP2C9 inhib 77.0, CYP2C19 inhib 62.2
CC1(C)CC(=O)C2=C(C1)c1c(ccc3ccccc13)NC2c1ccco1 (configuration not stated)	none
COCCCNC(=S)NNC(=O)c1cccnc1	none
CCCOc1ccc(/C=N/NC(=O)c2ccc(Cn3cc([N+](=O)[O-])cn3)o2)cc1	none
CCOc1ccc(NC(=O)c2cc3n(n2)C(C(F)(F)F)CC(c2ccco2)N3)cc1 (configuration not stated)	none
O=C(Nc1ccc(N2CCCCC2)c(Cl)c1)c1ccc2c(c1)OCCO2	CYP2C9 inhib 68
CCOC(=O)C1CCN(S(=O)(=O)c2cccc3nonc23)CC1	CYP2C9 inhib 87.6, CYP2C19 inhib 72.3
CCOC(=O)N1CCC(N2Cc3cccc(C(=O)N4CCN(C5CCCCC5)CC4)c3C2=O)CC1	CYP2C9 inhib 78.2
COc1cc(C(=O)OC(C)CN2CCOCC2)cc(OC)c1OC (configuration not stated)	none
CCc1ccccc1NC(=O)CN(C)C(=O)CSc1nn(-c2ccccc2)c(=S)s1	none (no result: CYP2C19 activ, CYP2C9 act, CYP2C9 inhib, CYP2C19 inhib)
O=C(Nc1cccc(F)c1)C1CCN(C(=O)c2ccccc2Cl)CC1	none
Cc1noc(C)c1C(=O)Nc1ccc2c(c1)CCC2	none
Cc1ccc(S(=O)(=O)N2CCN(Cc3ccccc3C(F)(F)F)CC2)cc1	none (no result: CD11b adhes inh, Mac1 fbg enh)
CC(=O)N1c2c(cc(Br)cc2S(=O)(=O)NCc2cccnc2)CC1C (configuration not stated)	none
CC(C)SCc1nc2ccccc2[nH]1	none
COC(=O)c1cccc(S(=O)(=O)N2CCN(c3nc4ccccc4s3)CC2)c1	none
Nn1cnnc1N/N=C/c1cc(Br)cc(Br)c1O	none
COc1cc(-c2cc(OC)c3c(C)oc(C)c3c(=O)c2)ccc1O	CYP2C9 inhib 94
CC(O)C1CCC2C3CC[C@H]4CC(O)CCC4(C)C3CC3(OCCO3)C12C (some centres not stated)	none
O=C(NCc1ccco1)C1CCCN(S(=O)(=O)c2ccc(-n3cnnn3)cc2)C1 (configuration not stated)	none
S=C(NCCc1ccccc1)N1CCN(Cc2ccc(Cl)c(Cl)c2)CC1	none (no result: CYP2C19 activ, CYP2C9 act, CYP2C9 inhib, CYP2C19 inhib)
Cc1cc(C)c2c(c1)/C(=N/NC(=S)Nc1ccc(F)cc1)CCC2	none
COc1ccc(/C=N/NC(=O)CNC(=O)C2COc3ccccc3O2)cc1OC (configuration not stated)	none (no result: CYP2C19 activ, CYP2C9 act, CYP2C9 inhib, CYP2C19 inhib)
Fc1cccc(-c2cc3nc4c(c(N5CCOCC5)n3n2)CCCC4)c1	CYP2C9 inhib 94, CYP2C19 inhib 63
COc1ccc(Cc2nn3c(-c4ccccc4Br)nnc3s2)cc1	CYP2C19 inhib 90
CCCSc1nnc(-c2c[nH]c3ccccc23)n1CC	CYP2C19 inhib 89
O=C(Nc1ccccc1)c1cccc(N2C(=O)CCC2=O)c1	none
Cn1nc([N+](=O)[O-])nc1Sc1nnc(-c2ccccc2)o1	CYP2C9 inhib 52
Cc1ccc2oc(=O)n(CCCOc3ccccc3)c2c1	CYP2C19 inhib 94.1
O=C(Nc1ccccc1Sc1ccccc1)c1ccccc1	CYP2C9 inhib 77, CYP2C19 inhib 86
